Assay results from PubChem BioAssay AID1159580 (chemical genetic matrix, 2015).
Where “and” joins values, the source holds several entries; their conditions need not be identical. Equal entries are not always repeated. Screen size: about 5,500 compounds; about 2,000 (36%) were called active. Inconclusive results (about 18%) are left out. Rule as the data show it: active = normalized growth mostly below about 0.91 (no sharp cut-off); inconclusive = no clear call, values can overlap the other calls; inactive = mostly above about 0.92. Some of the results follow. Some structures have more than one record in an assay (separate samples or runs), and their calls can disagree.

Experiment: chemical genetic growth profiling, strain panel (AID 1159580);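 also: tested at 20 µM; growth read once vehicle control cultures reached saturation at 30 °C; 1 = growth at the plate median or of vehicle wells; lower values mean less growth of the strain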
Details: growth OD

CCN(CC)C(=S)SSC(=S)N(CC)CC
normalized growth (S. cerevisiae deletion strains, locus YJR075W, strain HOC1, stronger effect = lower value): 0.0635 (active) and 0.949 (inactive) | normalized growth (S. cerevisiae deletion strains, locus YKL009W, strain mrt4, stronger effect = lower value): 0.606 (active) | normalized growth (S. cerevisiae deletion strains, locus YKL068W, stronger effect = lower value): 0.0556 (active) | normalized growth (S. cerevisiae deletion strains, locus YKL085W, strain MDH1 (second series), stronger effect = lower value): 0.0512 (active) | normalized growth (S. cerevisiae deletion strains, locus YKL085W, strain MDH1, stronger effect = lower value): 0.0512 (active) | normalized growth (S. cerevisiae deletion strains, locus YKL160W, strain elf1, stronger effect = lower value): 0.0678 (active) | normalized growth (S. cerevisiae deletion strains, locus YKL190W, strain CNB1, stronger effect = lower value): 0.0509 (active) | normalized growth (S. cerevisiae deletion strains, locus YKR001C, strain vps1, stronger effect = lower value): 0.0705 (active) | normalized growth (S. cerevisiae deletion strains, locus YKR026C, strain gcn3, stronger effect = lower value): 0.0628 (active) | normalized growth (S. cerevisiae deletion strains, locus YKR091W, strain srl3, stronger effect = lower value): 0.0583 (active) | normalized growth (S. cerevisiae deletion strains, locus YLL001W, strain dnm1, stronger effect = lower value): 0.0613 (active) | normalized growth (S. cerevisiae deletion strains, locus YLL026W, stronger effect = lower value): 0.0601 (active) | normalized growth (S. cerevisiae deletion strains, locus YLL041C, strain sdh2, stronger effect = lower value): 0.0577 (active) | normalized growth (S. cerevisiae deletion strains, locus YLR027C, strain aat2, stronger effect = lower value): 0.0572 (active) | normalized growth (S. cerevisiae deletion strains, locus YLR039C, strain RIC1, stronger effect = lower value): 0.0861 (active) | normalized growth (S. cerevisiae deletion strains, locus YLR058C, strain SHM2, stronger effect = lower value): 0.0583 (active) | normalized growth (S. cerevisiae deletion strains, locus YLR102C, strain apc9, stronger effect = lower value): 0.0612 (active) | normalized growth (S. cerevisiae deletion strains, locus YLR113W, strain HOG1, stronger effect = lower value): 0.133 (active) | normalized growth (S. cerevisiae deletion strains, locus YLR221C, strain rsa3, stronger effect = lower value): 0.0619 (active) | normalized growth (S. cerevisiae deletion strains, locus YLR258W, strain gsy2, stronger effect = lower value): 0.0609 (active) | normalized growth (S. cerevisiae deletion strains, locus YLR262C, strain YPT6 (second series), stronger effect = lower value): 0.0822 (active) | normalized growth (S. cerevisiae deletion strains, locus YLR262C, strain YPT6, stronger effect = lower value): 0.109 (active) | normalized growth (S. cerevisiae deletion strains, locus YLR268W, strain sec22, stronger effect = lower value): 0.061 (active) | normalized growth (S. cerevisiae deletion strains, locus YLR320W, strain mms22, stronger effect = lower value): 0.087 (active) | normalized growth (S. cerevisiae deletion strains, locus YLR330W, strain CHS5, stronger effect = lower value): 0.0617 (active) | normalized growth (S. cerevisiae deletion strains, locus YLR342W, strain FKS1 (second series), stronger effect = lower value): 0.0677 (active) | normalized growth (S. cerevisiae deletion strains, locus YLR342W, strain FKS1, stronger effect = lower value): 0.0645 (active) | normalized growth (S. cerevisiae deletion strains, locus YLR357W, strain rsc2, stronger effect = lower value): 0.119 (active) | normalized growth (S. cerevisiae deletion strains, locus YLR370C, strain arc18, stronger effect = lower value): 0.0622 (active) | normalized growth (S. cerevisiae deletion strains, locus YLR371W, strain rom2, stronger effect = lower value): 0.0655 (active) | normalized growth (S. cerevisiae deletion strains, locus YLR384C, strain iki3, stronger effect = lower value): 0.0605 (active) | normalized growth (S. cerevisiae deletion strains, locus YLR418C, strain cdc73, stronger effect = lower value): 0.0926 (active) | normalized growth (S. cerevisiae deletion strains, locus YML016C, strain PPZ1, stronger effect = lower value): 0.052 (active) | normalized growth (S. cerevisiae deletion strains, locus YML032C, strain rad52, stronger effect = lower value): 0.263 (active) | normalized growth (S. cerevisiae deletion strains, locus YML120C, strain ndi1, stronger effect = lower value): 0.0591 (active) | normalized growth (S. cerevisiae deletion strains, locus YML124C, strain tub3, stronger effect = lower value): 0.0572 (active) | normalized growth (S. cerevisiae deletion strains, locus YMR058W, strain fet3, stronger effect = lower value): 0.0624 (active) | normalized growth (S. cerevisiae deletion strains, locus YMR078C, strain ctf18, stronger effect = lower value): 0.073 (active) | normalized growth (S. cerevisiae deletion strains, locus YMR125W, strain sto1, stronger effect = lower value): 0.0735 (active) | normalized growth (S. cerevisiae deletion strains, locus YMR129W, stronger effect = lower value): 0.0588 (active) | normalized growth (S. cerevisiae deletion strains, locus YMR205C, strain PFK2, stronger effect = lower value): 0.088 (active) | normalized growth (S. cerevisiae deletion strains, locus YMR223W, strain ubp8, stronger effect = lower value): 0.0608 (active) | normalized growth (S. cerevisiae deletion strains, locus YMR231W, strain pep5, stronger effect = lower value): 0.0654 (active) | normalized growth (S. cerevisiae deletion strains, locus YMR263W, strain SAP30, stronger effect = lower value): 0.0587 (active) | normalized growth (S. cerevisiae deletion strains, locus YMR307W, strain GAS1, stronger effect = lower value): 0.0974 (active) | normalized growth (S. cerevisiae deletion strains, locus YNL067W, strain RPL9B, stronger effect = lower value): 0.0505 (active) | normalized growth (S. cerevisiae deletion strains, locus YNL071W, strain lat1, stronger effect = lower value): 0.0618 (active) | normalized growth (S. cerevisiae deletion strains, locus YNL128W, strain TEP1, stronger effect = lower value): 0.0626 (active) and 0.0798 (active) | normalized growth (S. cerevisiae deletion strains, locus YNL153C, strain GIM3, stronger effect = lower value): 0.0777 (active) | normalized growth (S. cerevisiae deletion strains, locus YNL175C, strain NOP13, stronger effect = lower value): 0.342 (active) | normalized growth (S. cerevisiae deletion strains, locus YNL183C, strain NPR1, stronger effect = lower value): -0.00035 (active) | normalized growth (S. cerevisiae deletion strains, locus YNL197C, strain WHI3, stronger effect = lower value): 0.0658 (active) | normalized growth (S. cerevisiae deletion strains, locus YNL209W, strain ssb2, stronger effect = lower value): 0.06 (active) | normalized growth (S. cerevisiae deletion strains, locus YNL224C, strain SQS1, stronger effect = lower value): 0.179 (active) | normalized growth (S. cerevisiae deletion strains, locus YNL233W, strain BNI4, stronger effect = lower value): 0.0544 (active) | normalized growth (S. cerevisiae deletion strains, locus YNL248C, strain rpa49, stronger effect = lower value): 0.0771 (active) | normalized growth (S. cerevisiae deletion strains, locus YNL250W, strain rad50, stronger effect = lower value): 0.0637 (active) | normalized growth (S. cerevisiae deletion strains, locus YNL271C, strain bni1, stronger effect = lower value): 0.0645 (active) | normalized growth (S. cerevisiae deletion strains, locus YNL298W, strain CLA4, stronger effect = lower value): 0.0615 (active) | normalized growth (S. cerevisiae deletion strains, locus YNL307C, strain MCK1, stronger effect = lower value): 0.0703 (active) | normalized growth (S. cerevisiae deletion strains, locus YNL322C, strain KRE1 (second series), stronger effect = lower value): 0.0666 (active) | normalized growth (S. cerevisiae deletion strains, locus YNL322C, strain KRE1, stronger effect = lower value): 0.0502 (active) and 0.997 (inactive) | normalized growth (S. cerevisiae deletion strains, locus YNR049C, strain mso1, stronger effect = lower value): 0.0606 (active) | normalized growth (S. cerevisiae deletion strains, locus YNR052C, strain pop2, stronger effect = lower value): 0.138 (active) | normalized growth (S. cerevisiae deletion strains, locus YOL006C, strain TOP1, stronger effect = lower value): 0.104 (active) | normalized growth (S. cerevisiae deletion strains, locus YOL012C, strain htz1): 0.179 (active) | normalized growth (S. cerevisiae deletion strains, locus YOL147C, strain pex11, stronger effect = lower value): 0.946 (inactive) | normalized growth (S. cerevisiae deletion strains, locus YOR001W, strain rrp6, stronger effect = lower value): 0.0666 (active) | normalized growth (S. cerevisiae deletion strains, locus YOR061W, strain CKA2, stronger effect = lower value): 0.0499 (active) | normalized growth (S. cerevisiae deletion strains, locus YOR069W, strain VPS5, stronger effect = lower value): 0.0518 (active) | normalized growth (S. cerevisiae deletion strains, locus YOR070C, strain gyp1, stronger effect = lower value): 0.0741 (active) | normalized growth (S. cerevisiae deletion strains, locus YOR080W, strain dia2, stronger effect = lower value): 0.0684 (active) | normalized growth (S. cerevisiae deletion strains, locus YOR083W, strain WHI5 (second series), stronger effect = lower value): 0.0704 (active) | normalized growth (S. cerevisiae deletion strains, locus YOR083W, strain WHI5, stronger effect = lower value): 0.0659 (active) | normalized growth (S. cerevisiae deletion strains, locus YOR106W, strain vam3, stronger effect = lower value): 0.0652 (active) | normalized growth (S. cerevisiae deletion strains, locus YOR136W, strain idh2, stronger effect = lower value): 0.0727 (active) | normalized growth (S. cerevisiae deletion strains, locus YOR144C, strain elg1, stronger effect = lower value): 0.803 (active) | normalized growth (S. cerevisiae deletion strains, locus YOR184W, strain ser1, stronger effect = lower value): 0.0638 (active) | normalized growth (S. cerevisiae deletion strains, locus YOR231W, strain MKK1, stronger effect = lower value): 0.117 (active) | normalized growth (S. cerevisiae deletion strains, locus YOR265W, strain rbl2, stronger effect = lower value): 0.0575 (active) | normalized growth (S. cerevisiae deletion strains, locus YOR270C, strain vph1, stronger effect = lower value): 0.0967 (active) | normalized growth (S. cerevisiae deletion strains, locus YOR290C, strain snf2, stronger effect = lower value): 0.627 (active) | normalized growth (S. cerevisiae deletion strains, locus YOR316C, strain cot1, stronger effect = lower value): 0.0596 (active) | normalized growth (S. cerevisiae deletion strains, locus YPL051W, strain arl3, stronger effect = lower value): 0.0672 (active) | normalized growth (S. cerevisiae deletion strains, locus YPL055C, strain LGE1, stronger effect = lower value): 0.0641 (active) | normalized growth (S. cerevisiae deletion strains, locus YPL078C, strain atp4, stronger effect = lower value): 0.0676 (active) | normalized growth (S. cerevisiae deletion strains, locus YPL106C, strain sse1, stronger effect = lower value): 0.103 (active) | normalized growth (S. cerevisiae deletion strains, locus YPL240C, strain hsp82, stronger effect = lower value): 0.0557 (active) | normalized growth (S. cerevisiae deletion strains, locus YPL241C, strain CIN2, stronger effect = lower value): 0.0528 (active) and 0.999 (inactive) | normalized growth (S. cerevisiae deletion strains, locus YPL256C, strain CLN2, stronger effect = lower value): 0.13 (active) | normalized growth (S. cerevisiae deletion strains, locus YPR119W, strain clb2, stronger effect = lower value): 0.0619 (active) | normalized growth (S. cerevisiae deletion strains, locus YPR141C, strain kar3, stronger effect = lower value): 0.0641 (active) | normalized growth (S. cerevisiae deletion strains, locus YPR163C, strain tif3, stronger effect = lower value): 0.0693 (active) | normalized growth (S. cerevisiae deletion strains, locus YPR167C, strain met16, stronger effect = lower value): 0.0622 (active) | normalized growth (S. cerevisiae deletion strains, strain wtn01, stronger effect = lower value): 0.0586 (active) | normalized growth (S. cerevisiae strains, strain wild type, stronger effect = lower value): 0.05 (active)
